Counter-ions that a name gives are not always drawn. ± gives the standard deviation of the averaged measurements.
Key:
Assay in all cases: growth (OD600 after 10 h); higher = more growth (less inhibition)
[1] = test system: E. coli TESEC Alr+ wild-type control; details: compound 0.1 mM; raw OD600 reference: median of DMSO wells 0.241, cell-free background 0.041
Method: (§1)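 TESEC Mtb Alr E. coli, or the Alr+ wild-type control, in 384-well plates with Prestwick library compounds at 0.1 mM and 1% DMSO, across arabinose induction levels of 1E3 to 1E7 nM. Growth is read as OD600 after 10 h at 37 °C in triplicate biological replicates.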

E. coli TESEC Mtb Alr [2] = details: compound 0.1 mM
Method: as §1

E. coli TESEC Mtb Asd = details: compound 0.1 mM
Method: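 TESEC E. coli strains in which the native enzyme is deleted and replaced by arabinose-inducible Mtb Asd, DapB, CysH or TrpD, each grown in its selective medium. Strains were screened against the Prestwick library at 0.1 mM and 1% DMSO in 384-well format at low and high arabinose induction. Growth is read as OD600 after 10 h in triplicate.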

[3] = test system: E. coli TESEC Alr+ wild-type control; details: compound 0.1 mM; raw OD600 reference: median of DMSO wells 0.49, cell-free background 0.052
Method: (§2)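 TESEC Mtb Alr E. coli (ΔaraC ΔtolC ΔentC Δalr ΔdadX, arabinose-inducible Mtb Alr) or the Alr+ wild-type control strain, grown in defined M9-fructose medium without D-alanine in 96-well plates with Prestwick library compounds at 0.1 mM and 1% DMSO. Low Alr induction is 0.1 µM arabinose and high induction is 10 mM arabinose.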

E. coli TESEC Mtb Alr [4] = details: compound 0.1 mM; remark: listed apart in the source
Method: as §2

[5] = arabinose 1000 nM, raw OD600 reference: median of DMSO wells 0.294, cell-free background 0.041
[6] = arabinose 10000 nM, raw OD600 reference: median of DMSO wells 0.264, cell-free background 0.041
[7] = arabinose 100000 nM, raw OD600 reference: median of DMSO wells 0.201, cell-free background 0.041
[8] = arabinose 1000000 nM, raw OD600 reference: median of DMSO wells 0.193, cell-free background 0.041
[9] = arabinose 10000000 nM, raw OD600 reference: median of DMSO wells 0.146, cell-free background 0.041
[10] = arabinose induction (level): High, raw OD600 reference: median of DMSO wells 0.331, cell-free background 0.041
[11] = arabinose induction (level): Low, raw OD600 reference: median of DMSO wells 0.417, cell-free background 0.041
[12] = arabinose 100 nM, raw OD600 reference: median of DMSO wells 0.413, cell-free background 0.052
[13] = arabinose 10000000 nM, raw OD600 reference: median of DMSO wells […], cell-free background 0.052

Structure (SMILES) | growth [1] | growth (E. coli TESEC Mtb Alr [2]; [5]) | growth (E. coli TESEC Mtb Alr [2]; [6]) | growth (E. coli TESEC Mtb Alr [2]; [7]) | growth (E. coli TESEC Mtb Alr [2]; [8]) | growth (E. coli TESEC Mtb Alr [2]; [9]) | growth (E. coli TESEC Mtb Asd; [10]) | growth (E. coli TESEC Mtb Asd; [11]) | growth [3] | growth (E. coli TESEC Mtb Alr [4]; [12]) | growth (E. coli TESEC Mtb Alr [4]; [13])
CN(C)CCN1C(=O)c2ccccc2N(C)c2ccccc21 [Dibenzepine hydrochloride] | 0.234 ± 0.0039 | 0.312 ± 0.018 | 0.286 ± 0.0089 | 0.185 ± 0.03 | 0.167 ± 0.0098 | 0.139 ± 0.0036 | 0.23 ± 0.059 | 0.317 ± 0.04 | 0.608 ± 0.13 | 0.415 ± 0.0072 | 0.34 ± 0.015
O=P(O)(O)C(Cl)(Cl)P(=O)(O)O [Clodronate] | 0.248 ± 0.0073 | 0.308 ± 0.021 | 0.284 ± 0.005 | 0.188 ± 0.016 | 0.193 ± 0.0024 | 0.14 ± 0.0033 | 0.336 ± 0.042 | 0.403 ± 0.025 | 0.528 ± 0.084 | 0.411 ± 0.0072 | 0.303 ± 0.0027
CC(C)(C)CC(C)(C)c1ccc(OCCOCC[N+](C)(C)Cc2ccccc2)cc1 [Benzethonium chloride] | 0.0416 ± 0.00072 | 0.0415 ± 0.0011 | 0.0413 ± 0.0002 | 0.0425 ± 0.0011 | 0.04103 ± 0.00021 | 0.0418 ± 0.00044 | 0.0499 ± 0.00098 | 0.0496 ± 0.0017 | 0.04753 ± 0.00035 | 0.0552 ± 0.0016 | 0.0504 ± 0.00059
CC(C)(C)NC[C@H](O)COc1nsnc1N1CCOCC1 [Timolol maleate salt] | 0.2306 ± 0.00072 | 0.306 ± 0.0088 | 0.252 ± 0.0061 | 0.198 ± 0.0053 | 0.172 ± 0.0044 | 0.151 ± 0.006 | 0.451 ± 0.021 | 0.432 ± 0.019 | 0.51 ± 0.069 | 0.401 ± 0.015 | 0.32 ± 0.021
CCC(C)n1ncn(-c2ccc(N3CCN(c4ccc(OCC5COC(Cn6cncn6)(c6ccc(Cl)cc6Cl)O5)cc4)CC3)cc2)c1=O (configuration not stated) [Itraconazole] | 0.25 ± 0.006 | 0.321 ± 0.01 | 0.258 ± 0.0035 | 0.251 ± 0.012 | 0.171 ± 0.017 | 0.148 ± 0.005 | 0.421 ± 0.0098 | 0.462 ± 0.049 | 0.44 ± 0.018 | 0.441 ± 0.027 | 0.368 ± 0.015
Clc1cc(Cl)c(OCC#CI)cc1Cl [Haloprogin] | 0.128 ± 0.027 | 0.249 ± 0.015 | 0.197 ± 0.0027 | 0.216 ± 0.004 | 0.137 ± 0.0043 | 0.168 ± 0.0052 | 0.242 ± 0.037 | 0.276 ± 0.095 |  | 0.386 ± 0.027 | 0.104 ± 0.0032
CC(C)COCC(CN(Cc1ccccc1)c1ccccc1)N1CCCC1 (configuration not stated) [Bepridil hydrochloride] | 0.03963 ± 0.00021 | 0.03953 ± 0.00038 | 0.03937 ± 0.00031 | 0.04057 ± 0.00029 | 0.03933 ± 5.8e-05 | 0.0411 ± 0.0014 | 0.04653 ± 0.00032 | 0.0475 ± 0.0016 |  | 0.304 ± 0.21 | 0.0512 ± 0.0012
N[C@H]1CONC1=O [(S)-(-)-Cycloserine] | 0.247 ± 0.0025 | 0.0382 ± 0.001 | 0.0389 ± 0.0016 | 0.217 ± 0.0065 | 0.188 ± 0.012 | 0.108 ± 0.0032 | 0.329 ± 0.034 | 0.354 ± 0.038 | 0.558 ± 0.063 | 0.045 ± 0.00044 | 0.13 ± 0.0078
CC(=O)O[C@H]1C[C@@H]2CC[C@@H]3[C@H](CC[C@@]4(C)[C@H]3C[C@H]([N+]3(C)CCCCC3)[C@@H]4OC(C)=O)[C@@]2(C)C[C@@H]1N1CCCCC1 [Vecuronium bromide] | 0.0818 ± 0.00093 | 0.0791 ± 0.0015 | 0.0482 ± 0.00074 | 0.07643 ± 0.00021 | 0.0518 ± 0.0023 | 0.07727 ± 0.00072 | 0.136 ± 0.0039 | 0.124 ± 0.0035 | 0.23 ± 0.013 | 0.396 ± 0.0098 | 0.0791 ± 0.0096
COc1cc(C(=O)OCCCN2CCCN(CCCOC(=O)c3cc(OC)c(OC)c(OC)c3)CC2)cc(OC)c1OC [Dilazep dihydrochloride] | 0.174 ± 0.0063 | 0.264 ± 0.034 | 0.291 ± 0.0076 | 0.18 ± 0.0077 | 0.118 ± 0.0022 | 0.154 ± 0.0029 | 0.232 ± 0.023 | 0.35 ± 0.051 |  | 0.417 ± 0.012 | 0.316 ± 0.029

Source: the supplement of paper PMC9262897, “Low-cost anti-mycobacterial drug discovery using engineered E. coli” (Nature Communications, 2022)
